Six1-Eya2 inh: inhibitors of human Six1/Eya2 interaction. Q15475+O00167. AlphaScreen GST-Six1/His-Eya2 binding, biochemical; active compounds read low. activity change, % (test concentration not listed). 360,000 compounds, 0.56% hits; in the data active means activity change below about -65%; inconclusive means mostly about -30% to -63%; further: on the % scale 0 is the no-effect control and ±100 the full control effect
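AlphaScreen luminescence read after one hour at 37 °C in darkness. Pin-transferred compounds met GST-Six1 and His-Eya2 protein (5X stock 250 nM/500 nM) plus glutathione donor and Ni-chelate acceptor beads (5X, 50 ug/mL).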
CtBP-E1A blk: inhibitors of CtBP/E1A interaction; 340,000 compounds, 0.49% hits; AlphaScreen GST-E1A/His-CtBP binding, 1536-well; active compounds read low; activity change, % (no concentration beside the values); in the data active means activity change below about -65%; inconclusive means mostly about -30% to -63%; further: on the % scale 0 is the no-effect control and ±100 the full control effect
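In 5 uL wells, 23 nL compound meets equimolar GST-E1A and His-CtBP (5X stock 125 nM each) for 2 h, 37 °C. Beads (5X, 50 ug/mL) then 1 h, 37 °C, dark.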
G9a block: inhibitors of human histone lysine methyltransferase G9a; G9a H3K9 monomethylation, AlphaScreen, 2 h; Potency, µM (series often up to 102 µM), without a hit: at the highest dose activity, negative = inhibition, hits mostly inhibitors; 350,000 compounds, 8.8% hits; further: potency means the concentration at half of the fitted maximal effect; on the % scale 0 is the no-effect control and ±100 the full control effect; nearly all actives have a fitted effect of over 75% in size
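Readings reflect AlphaScreen signal from monomethyl-H3K9 antibody detection. HMT at 20 nM; substrate b-H3K9 500 nM; cofactor SAM 20 uM; 2 h RT reaction; compounds tested as titrations in qHTS with 15 min preincubation.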
BAZ2B inh: inhibitors of human BAZ2B bromodomain; AlphaScreen BAZ2B-H3K14Ac peptide displacement; AID 504333; 360,000 compounds, 4.4% hits; Potency, µM (top dose mostly 114 µM), for inactives: at the top dose activity change, negative = inhibition, actives largely listed as inhibitors; further: potency means the concentration at half of the fitted maximal effect; on the % scale 0 is the no-effect control and ±100 the full control effect; nearly all actives have a fitted effect of over 60% in size
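AlphaScreen luminescence quantifies BAZ2B engagement of H3K14Ac peptide; the protein and biotinylated peptide are both at 50 nM final, buffer PBS pH 7.4 with 0.01% Tween-20, all steps at room temperature.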
HP1b chromo inh: HP1-beta chromodomain-methylated histone interaction inhibition | AlphaScreen HP1-beta / biotin-H3K9me3 peptide binding | P83916 | AID 540317 | Potency, µM (series often up to 114 µM), for the others: at the highest dose activity change, negative = inhibition, actives largely listed as inhibitors | 390,000 compounds, 0.56% hits; further: potency means the concentration at half of the fitted maximal effect; nearly all actives have a fitted effect of over 70% in size
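HP1-beta protein (50 nM final) preincubated 30 min at room temperature with biotinylated H3(1-18)K9me3 peptide (50 nM) in PBS pH 7.4, 0.01% Tween-20, then compound added for 30 min. AlphaScreen streptavidin donor/nickel chelate acceptor beads (10 ug/mL final), 30 min dark, luminescence read.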
JMJD2A Tudor: blocks the human JMJD2A Tudor domain. O75164. 390,000 compounds, 4.4% hits. AlphaScreen JMJD2A-Tudor / H3K4me3 peptide binding. Potency, µM (titrated, usually from 114 µM), inactives show top-dose activity change, negative = inhibition, actives largely listed as inhibitors; further: potency means the concentration at half of the fitted maximal effect; on the % scale 0 is the no-effect control and ±100 the full control effect; nearly all actives have a fitted effect of over 50% in size
Active calls of the source: *; ? = inconclusive; . = no result given; [ ] = another dose, or the depositor's remark. Only some compounds are listed: those with a hit (about 10% of all), similar ones and a draw of the others. Unless noted, the call rests on the fitted dose curve; in most records, active means well fitted inhibition curve with a large enough effect; inconclusive means small, poorly fitted or top-dose-only effect; inactive means no such curve, though single readings can be large or run the other way.

SMILES	Six1-Eya2 inh	CtBP-E1A blk	G9a block	BAZ2B inh	HP1b chromo inh	JMJD2A Tudor
COC(=O)c1c(NC(=O)Cc2coc3ccc(C(C)C)cc23)sc2c1CCC2	.	.	?	?	31.5%	-18.4%
COc1ccc(NC(=O)CSc2nc3ncccc3[nH]2)cc1OC	-0.6	3.4	4.9%[59 µM]	3.1%	43.2%	-3.2%
CNC(=O)c1sc(-c2cccs2)nc1C	-1.8	-0.9	44.7µM*	.	27.6%	0.0%
CC(C)Oc1ccccc1/C=N/Nc1ccccc1[N+](=O)[O-]	-72.1*	-75.8*	3.55µM*	5.62µM*	?	14.1µM*
O=C(Nc1ccc(S(=O)(=O)Nc2cnc3ccccc3n2)cc1)c1cc(F)c(F)cc1Cl	-25.2	0.5	-0.1%	-19.7%	5.5%	79.4µM*
Cc1nnc(N/N=C/C(C)c2ccccc2)[nH]c1=O (stereo unspecified)	-21.5	-19.9	?	-24.6%	28.2%	0.891µM*
CCN(Cc1ccccc1)c1ccccc1	4.5	3.2	.	.	72.9%	13.8%
CN(CC1CCOCC1)C(=O)CC1C(=O)NCCN1C/C=C/c1ccccc1 (stereo unspecified)	-5.3	7.5	-33.9%[59 µM]	0.5%	22.7%	0.0%
COc1ccccc1NC(=O)CSc1nc2[nH]ncc2c(=O)[nH]1	-7.8	1.8	-21.4%	-3.5%	42.3%	-3.6%
COc1ccccc1Cc1c(-c2ccco2)nc2cc(C)c(Br)c(C)n12	-8.6	-21.8	.	.	.	.
O=C(O)CN1C(=O)/C(=C\c2cccc(OCc3ccccc3)c2)SC1=S	-2.3	.	-3.9%[0.501 µM]	56.2µM*	?	?
CN(C)CCNc1nc2sc3c(c2c(=O)n1CCc1ccccc1)CCCCC3	-1.4	.	39.8µM*	44.7µM*	-24.3%	50.1µM*
CCCn1c2ccccc2c2cnn(CC(=O)N(CCCOC(C)C)Cc3ccco3)c(=O)c21	.	.	?	-13.5%	-5.2%	?
Cc1ccc(NC(=O)c2cc(-c3ccco3)nc3ccccc23)cc1S(=O)(=O)N1CCOCC1	-19.7	-1.4	?	?	-18.6%	-33.1%
COc1ccccc1NC(=O)Cn1c(=O)n(CC2CCC(C(=O)NCCc3ccccc3)CC2)c(=O)c2ccccc21 (stereo unspecified)	.	.	-1.0%[59 µM]	0.5%	18.0%	-15.8%
O=S(=O)(Nc1nc2ccccc2nc1N1CCc2ccccc2C1)c1ccc(Br)cc1	?	-15.5	8.91µM*	-7.9%	53.6%	0.3%
O=C(NC(=S)NNC(=O)c1ccccc1O)c1cccnc1	-89.9*	.	12.6µM*	?	21.0%	56.2µM*
c1ccc(C2=Nn3c(Cn4nnc5ccccc54)nnc3SC2)cc1	1.1	0.2	?	-5.3%	27.4%	-6.6%
Cc1ccc(C2(O)CN(c3ccccc3C)C3=[N+]2CCS3)cc1 (stereo unspecified)	0.5	2.3	31.6µM*	-9.0%	33.5%	-20.1%
CC(SCc1nc2sc3c(c2c(=O)[nH]1)CCCC3)C(=O)Nc1ccccn1 (stereo unspecified)	-5.9	-1.3	50.1µM*	6.0%	31.3%	-13.0%
O=C(CSCc1ccccc1)Nc1cc([N+](=O)[O-])ccc1F	-2.1	.	31.6µM*	?	32.6%	-28.3%
O=c1ccc(-c2n[nH]c(=S)n2-c2ccc(F)c(Cl)c2)n[nH]1	7.5	0.0	3.16µM*	?	15.8%	35.5µM*
CC1CCN(CCCCOc2ccc(F)cc2)CC1	1.7	3.0	?	?	?	3.16µM*
CC(C)(C)NC(=O)C(c1ccccn1)N(C(=O)C1CSC(=O)C1)c1ccccc1F (stereo unspecified)	12.7	-2.9	0.1%[0.501 µM]	6.1%	40.6%	4.8%
COc1cc(/C=N/Nc2ccccc2[N+](=O)[O-])cc(OC)c1O	0.0	0.0	7.08µM*	?	-10.2%	-24.7%
SMILES	Six1-Eya2 inh	CtBP-E1A blk	G9a block	BAZ2B inh	HP1b chromo inh	JMJD2A Tudor
COc1cc(-c2nc(SCC(=O)Nc3ccc4c(c3)OCO4)c(-c3ccccc3)[nH]2)cc(OC)c1OC	.	.	11.2µM*	?	?	?
CC(=O)N1CCN(CC(=O)Nc2c(Cl)ccc(C)c2Cl)CC1	6.3	0.0	-5.4%[0.0925 µM]	10.3%	31.6%	-4.1%
Cc1ccccc1CSc1ccc(-c2cccs2)nn1	.	.	120.7%[59 µM]	74.6%	136.1%	55.7%
CC(C)(C)C1=CC(=Nc2ccccc2N)C=C(C(C)(C)C)C1=O	-80.6*	-79.3*	29.1%[59 µM]	3.7%	4.47µM*	3.98µM*
CN(C1CCCCC1)S(=O)(=O)c1ccc2c(c1)c(=O)c(C(=O)NCc1ccc(Cl)cc1)cn2C	.	.	0.6%[59 µM]	.	24.3%	2.7%
Cc1ccc(S(=O)(=O)N=Nc2c(O)[nH]c3ccccc23)cc1C	6.7	-1.6	4.47µM*	-35.0%	47.1%	35.5µM*
COc1cc(/C=C2\SC(=S)N(NS(=O)(=O)c3ccccc3)C2=O)ccc1O	-15.9	.	39.8µM*	?	?	?
CCOC(=O)C1=C(C)NC(SC)=NC1c1ccc(OC)cc1 (stereo unspecified)	-2.8	1.5	?	3.1%	28.5%	-20.3%
CCc1cccc(NC(=O)C2CCN(S(=O)(=O)c3ccc4c(c3)NC(=O)CO4)CC2)c1	-1.7	.	35.0%	-19.5%	27.4%	-9.0%
CC(C)CC(=O)N1CCN(Cc2ccc(Cl)cc2)CC1	2.0	7.2	.	?	?	10µM*
O=C(Nc1ccn(CCCNCC(c2ccccc2)c2ccccc2)c(=O)n1)OCc1ccccc1	-6.8	-5.6	.	.	.	.
O=C(Cn1c(-c2cccs2)cc2ccccc21)NCCCN1CCN(c2ccccc2F)CC1	.	.	-1.7%[59 µM]	-22.9%	18.3%	-20.1%
CC12CCC(c3c1nc1ccccc1[n+]3[O-])C2(C)C (stereo unspecified)	1.7	0.3	9.9%[59 µM]	4.0%	5.2%	44.7µM*
Cc1ccc(OCCCC(=O)Nc2sc3c(c2C(N)=O)CCC(C)C3)cc1 (stereo unspecified)	.	.	-2.6%[59 µM]	1.6%	56.9%	-1.0%
COc1cc(NS(=O)(=O)c2ccc3[nH]c4c(c3c2)CCCC4)cc(OC)c1OC	.	.	?	?	-17.4%	?
CCCCN(C(=O)CSCC(=O)Nc1ccc(C)cc1)c1c(N)n(Cc2ccccc2)c(=O)[nH]c1=O	-1.4	-16.3	-0.8%[12.7 µM]	0.5%	14.3%	-7.6%
Cn1cccc1Cc1nnc(SCC(=O)Nc2cccc(F)c2)n1CCc1ccccc1	-18.7	-8.7	44.7µM*	50.1µM*	-11.0%	-32.4%
